# High-throughput results from PubChem BioAssay.
# IEC-6 tox: IEC-6 cytotoxicity, counter-screen for KLF5 inhibitors. luminescence viability. inhibition, % at 5 µM. 290,000 compounds, 0.78% hits. AID 1825; in the data active means inhibition above about 22%;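 further: 0% = plate median of test compound wells and 100% = cytotoxic reference compound wells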
# Ba/F3 V617F tox: lowers viability of Ba/F3 cells expressing EpoR and JAK2V617F | ATP luminescence | 220,000 compounds, 1.1% hits | inhibition, % at 5.6 µM;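 active means inhibition above the campaign mean plus 3 SD over all tested compounds, cut at about 24% in these data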;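 further: cytokine-independent growth of Ba/F3 cells driven by EpoR plus mutant JAK2; 0% = DMSO-treated cells and 100% = JAK inhibitor I control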
# aSyn 5UTR inh: MLPCN primary screen, SNCA 5' untranslated region. alpha-synuclein 5'UTR reporter, inhibitor activity. inhibition, % (tested at 7.5 µM). 300,000 compounds, 0.82% hits; in the data active means inhibition above about 60%; inconclusive means no clear call, values can overlap the other calls;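 further: H4 neuroglioblastoma cells stably carrying SNCA 5'UTR luciferase fusion; 0% = DMSO wells and 100% = positive control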
# KLF5 inh: inhibitors of KLF5 expression. DLD-1 KLF5 promoter-luciferase reporter, luminescence. inhibition, % at 5 µM. 290,000 compounds, 0.23% hits. AID 1700;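 active means inhibition above a per-plate limit of that plate's mean compound inhibition plus 3 SD, cut at about 60% in these data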;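 further: 0% = DMSO wells and 100% = LY294002 at 200 µM; higher means less KLF5 promoter-driven luciferase light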
# APP 5UTR inh: APP translation inhibition; SH-SY5Y APP 5'UTR-luciferase reporter, luminescence; inhibition, % at 2 µM; 190,000 compounds, 0.82% hits; AID 1285;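 active means inhibition above a set limit, derived from the sample mean plus 3 SD, cut at about 45% in these data; inconclusive means one replicate passes the limit while the other fails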
# BaF3 tox: parental Ba/F3 viability inhibition as JAK2V617F counter-screen; 220,000 compounds, 1.1% hits; inhibition, % at 5.6 µM; CellTiter-Glo ATP luminescence;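 active means inhibition above a per-campaign cutoff, the mean inhibition of all tested compounds plus 3 SD, cut at about 27% in these data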;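 further: 0% = DMSO wells and 100% = JAK Inhibitor I control wells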
# Starred values were filed as active, the others as inactive; ? = inconclusive; · = no result shown. Hits are enriched below; roughly 2.2% of the tested compounds scored in any of these assays.
SMILES,IEC-6 tox,Ba/F3 V617F tox,aSyn 5UTR inh,KLF5 inh,APP 5UTR inh,BaF3 tox
CC(=O)c1cccc(NC(=O)C(C)OC(=O)Cc2n[nH]c(=O)c3ccccc23)c1 (stereo not drawn),-4,·,-22,-29,·,·
Cc1ccc2[nH]c(=O)c(CN(Cc3ccco3)S(=O)(=O)c3c(C)ccc4nsnc34)cc2c1,3,-1,29,-15,5,0
Cc1ccc(SCCN2CCN(CC(C)C)CCC2=O)cc1,·,·,-38,·,·,·
CCOC(=O)c1ccc(NC(=S)NCCc2ccccc2F)cc1,2,4,-3,-13,10,2
COc1ccc(NC(=O)c2oc3ccccc3c2NC(=O)c2ccco2)c(OC)c1,4,1,11,1,-8,3
CCOC(=O)CSc1nc2ccc(N3CCOCC3)cc2c(=O)n1Cc1ccccc1,1,0,-2,-17,78*,6
CCC1S/C(=C(\C#N)C(=O)NCc2ccco2)N(c2ccc(F)cc2)C1=O (stereo not drawn),-8,4,6,-21,-10,33*
CCCN(CCC)C1=CC(=[N+]2CCCC2)CC(C)(C)C1,20,88*,6,-9,-2,72*
COc1ccc(C(=O)Nc2cccc(C(=O)N/N=C/c3ccc(OC)cc3OC)c2)cc1,10,·,83*,-29,·,·
COc1ccc(CNc2ncc(-c3ccc(F)cc3)n2C)c2ccccc12,5,·,65*,0,·,·
CC(OC(=O)CCc1ccccc1)C(=O)Nc1ncc(Cl)cc1Cl (stereo not drawn),2,·,-1,-5,·,·
Clc1cccc(Nc2ncnc3ccc(Br)cc23)c1,30*,4,-51,2,-8,6
CCOC(=O)c1sc(NC(=O)COC(=O)CNC(=O)C2CCCCC2)c(C(=O)OCC)c1C,0,-4,23,-3,-16,4
COc1cc(CC(=O)NCc2ccc3c(c2)OCO3)cc(OC)c1OC,-4,-2,6,-28,-5,5
C=C(C)COc1ccc(-c2[nH]ncc2-c2ccc(Br)cc2)c(O)c1,5,10,91*,23,79*,4
COc1ccc(CCNC(=O)c2nonc2N)cc1OC,-3,-2,-6,-18,-22,69*
COc1ccc(C(=O)/C=C/C(=O)N(CC(=O)NC2CCCCC2)Cc2ccccc2OC)c(O)c1,-4,-3,-36,-21,75*,3
Cc1onc(-c2c(F)cccc2Cl)c1C(=O)O/N=C(\N)c1ccc([N+](=O)[O-])o1,1,7,-80,-24,·,2
NC(=O)c1ccccc1NC(=O)c1ccc2c(c1)OCO2,5,·,-152,-164,·,·
O=C(/C=C/c1ccc(Cl)cc1)Nc1ccccc1N1CCOCC1,1,-3,-5,-6,9,3
CC1(C)N=C(N)N=C(N)N1c1cccc(CN)c1,2,61*,-1,-30,·,58*
O=C(Nc1ccc2ccccc2c1)c1cnccn1,1,3,-129,-196,-157,8
O=C(N/N=C/c1sc(N2CCOCC2)nc1-c1ccccc1)c1cccc(S(=O)(=O)N2CCCC2)c1,-3,18,99*,-7,-9,3
C=CCn1c(=O)c(C(=O)NCc2ccccc2Cl)c(O)c2ccccc21,-7,·,-18,-16,·,·
COc1ccccc1-n1c(=O)c(C#N)c(-c2ccc([N+](=O)[O-])cc2)c2cc(C(=O)c3ccccc3O)cnc21,-5,-2,20,-26,·,-4
SMILES,IEC-6 tox,Ba/F3 V617F tox,aSyn 5UTR inh,KLF5 inh,APP 5UTR inh,BaF3 tox
O=C(Oc1ccc(Br)cc1C(=S)N1CCCCC1)c1cc([N+](=O)[O-])cc([N+](=O)[O-])c1,0,-3,8,-17,50*,1
Cc1cc(N2CCN(Cc3cn(C)nc3-c3cccc(Cl)c3)CC2)cc(C)n1,11,2,72*,-21,60*,2
COc1ccc(NS(=O)(=O)c2ccc(N3CCOCC3)c(NC(=O)c3cccc(F)c3)c2)cc1,0,30*,-17,-37,-23,41*
Cc1cccc(CN2C(=O)/C(=C\c3ccc(C(=O)NCCCN4CCN(C)CC4)cc3)Oc3ccccc32)c1,-9,·,95*,-31,·,·
O=C(COC(=O)CNS(=O)(=O)c1cccc(Br)c1)Nc1ccccc1Sc1ccccc1,-4,1,6,-26,-4,1
CC(=O)Nc1ccc(S(=O)(=O)N(Cc2cc3ccc(C)cc3[nH]c2=O)CC2CCCO2)cc1 (stereo not drawn),1,·,82*,-56,·,·
CC(C)CC(=O)NC(=S)NNC(=O)c1ccc(NC(=O)C2CCCCC2)cc1,-4,-1,75*,-6,19,7
CCCCN(CC)Cc1c(O)ccc2c(-c3ccccc3)cc(=O)oc12,3,22,25,-2,·,29*
CCOc1cccc2sc(N(CCCN(C)C)C(=O)c3ccc(S(=O)(=O)N(C)Cc4ccccc4)cc3)nc12,1,·,?,-22,·,·
O=[N+]([O-])c1ccc(N2CCN(C(=S)Nc3cccc(F)c3)CC2)cc1,4,28*,20,-6,-1,32*
Cc1nc(N2CCN(C)CC2)c2sc(=S)n(-c3ccccc3)c2n1,-1,5,-31,-23,-11,5
COc1ccc(CCCC(=O)N/N=C/c2cccc(OC)c2O)cc1C,3,-2,74*,-18,12,6
Cc1cc(NS(=O)(=O)c2ccc(NC(=O)CCCOc3ccccc3C)cc2)nc(C)n1,-6,·,-14,-3,·,·
Nc1c(Cl)cc(-c2csc(N3CCCC3c3nc4cc(Cl)c(N5CCCCC5)cc4n3CCOCCO)n2)cc1Cl (stereo not drawn),·,·,-20,·,·,·
CCCN1CCCc2cc(CN)ccc21,6,63*,12,-13,0,63*
N#CC(C#N)=C1C=CC=CN1/C(=C\c1ccccc1)C(=O)c1cccs1,3,-4,-9,-16,-6,-2
Cn1cc(C(=O)c2ccc(Cl)cc2)cc1-c1nc2ccccc2n1C,2,-2,11,-11,·,47*
Cc1cc(C)c(C#N)c(SCc2nnc(-c3ccccc3)o2)n1,-4,-3,102*,57,-44,2
Cc1ccccc1NC(=O)OCc1ccccc1,-8,·,-84,-99,·,·
COc1ccc(CCNC(=O)C2CCN(S(=O)(=O)c3ccc(SC)cc3)CC2)cc1,4,·,37,-11,·,·
Oc1ccccc1-c1nnc(SCCN2CCOCC2)n1Cc1ccccc1,-1,94*,81*,49,37,83*
CCCN(Cc1cc2ccc(C)cc2[nH]c1=O)C(=O)c1cccnc1,-1,3,17,-22,-13,10
COc1ccc(N(C(C)=O)c2nc3ccccc3[nH]2)cc1,-3,·,-1,-26,·,·
N#Cc1c(-c2ccccc2)c(-c2ccccc2)nn(CC(=O)NNC(=O)Nc2ccccc2)c1=O,16,20,-92,24,3,43*
COc1ccc(NC(=O)N2CCCC2C(=O)NC2CCCC2)cc1 (stereo not drawn),-1,·,-13,7,·,·
O=C(/C=C/c1c[nH]c2ccccc12)c1ccccc1,0,3,-330,-51,-117,5
Cc1c(NC(=O)C(C)OC(=O)c2ccc(NC(=O)CC#N)cc2)c(=O)n(-c2ccccc2)n1C (stereo not drawn),·,·,-5,·,·,·
Cc1ccccc1CNc1ncnc2cc(Cl)ccc12,9,·,-2,-3,·,·
